HCV inh: blocks hepatitis C virus | Huh7.5.1 HCVcc-Cre infection, luciferase reporter, 44 h | Potency, µM (series often up to 41.8 µM), inactives show at the top dose activity change, negative = inhibition, actives largely listed as inhibitors | AID 651820 | 340,000 compounds, 3.4% hits; note: potency is the fitted concentration of half-maximal effect; % is set by controls: 0 for no effect and ±100 for the full control effect
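Compounds are dispensed onto cells plated 4 h earlier at 1,000 per well, with HCVcc-Cre virus (about 0.5 moi) added next. Following 44 h of culture, luminescent signal is measured for 15 sec after 15 min with substrate at room temperature.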
Cycloheximide cs: counter-screen hit for Shiga toxin inhibitors, cycloheximide | cell reporter, cycloheximide protein synthesis inhibition counterscreen | max response, % | 300,000 compounds, 12% hits | AID 2314; in the data active = max response mostly above about 13%, no sharp cut-off; inactive = mostly below about 14%; note: read at 38.3 µM for the half of the compounds with a filed dose; 0% is about no effect
HCMV antiviral: inhibitors of human cytomegalovirus; HFF cells, HCMV-luciferase reporter, 72 h; stronger effect = lower value; activity change, negative = inhibition, % at 57.5 µM; 410,000 compounds, 4.5% hits; AID 1259415; in the data active = activity change below about -60%; inconclusive = no clear call, values can overlap the other calls; inactive = above about -39%; note: % is set by controls: 0 for no effect and ±100 for the full control effect
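Luciferase read-out from HCMV-luciferase-infected HFFs (MOI 1 PFU/cell) 72 h post infection at 37C; compounds added after 16 h cell attachment; activity normalized between buffer-only basal and Salinomycin (10uM) inhibitor controls.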
Shiga toxin inh: Shiga toxin inhibition; Vero cells, Shiga toxin protein synthesis inhibition reporter; inhibition, % at 38.7 µM; 290,000 compounds, 9.2% hits; in the data active = inhibition mostly above about 28%, no sharp cut-off; inactive = mostly below about 43%; note: 0% is about no effect
Pf growth 48h: P. falciparum growth inhibition at 48 hours (one generation). P. falciparum luciferase growth in erythrocytes, 48 h. Potency, µM (doses to about 28.7 µM), for the others: at the highest dose activity change, negative = inhibition, most hits filed as inhibitors. 310,000 compounds, 5.9% hits; note: potency is the fitted concentration of half-maximal effect; % is set by controls: 0 for no effect and ±100 for the full control effect
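Firefly luciferase activity from engineered P. falciparum reports growth; inhibitors lower the luminescent signal. Cultures contained 2% hematocrit erythrocytes at 0.1% final parasitemia.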
Pf growth 96h: inhibits malaria parasite growth, 96 h | Potency, µM (top dose mostly 28.7 µM), inactives show at the highest dose activity change, negative = inhibition, most hits filed as inhibitors | 320,000 compounds, 6.9% hits | AID 504834 | P. falciparum luciferase reporter growth, 96 h; note: potency is the fitted concentration of half-maximal effect; % is set by controls: 0 for no effect and ±100 for the full control effect
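Cell-based qHTS: luciferase-tagged P. falciparum in erythrocytes (2% hematocrit, 0.05% parasitemia final) incubated with compounds for 96 hours, 37 C, 5% CO2; luciferase detection reagent then added and luminescence measured.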
An asterisk follows results filed as active; u = inconclusive; x = no result shown; [ ] = another dose, or the depositor's remark. Shown are actives, neighbours in structure and some others; about 21% of the full set was active somewhere. Unless noted, calls come from the whole dose curve; as a rule, active = well fitted inhibition curve with a large enough effect; inconclusive = small, poorly fitted or top-dose-only effect, or another doubt; inactive = no such curve, though single readings can be large or run the other way.

SMILES	HCV inh	Cycloheximide cs	HCMV antiviral	Shiga toxin inh	Pf growth 48h	Pf growth 96h
COc1cccc(S(=O)(=O)c2nc(C)c3c(n2)CCC3)c1	4%	2	-81*	11	-17%	2%
CN1CCN(c2ccc(S(=O)(=O)N3CCCCC3)cc2NC(=O)COc2ccc([N+](=O)[O-])cc2)CC1	u	x	16	x	u	u
Cc1cccc(Oc2nc(CN3CCOCC3)nc3sc4c(c23)CCCC4)c1	-3%	1	-34	-1	10µM*	u
CC(C)CNc1ccc2c(n1)C(=O)N([C@H](C)C(=O)N[C@H](CO)c1ccccc1)C2	x	x	26	x	x	x
Cc1cc(C)cc(OCCOc2cccc(C=C3C(=O)NC(=O)NC3=O)c2)c1	3%	18*	60	55*	26%	38%
Oc1c(C(c2ccccc2)N2CCOCC2)ccc2ccccc12 (stereo not given)	u	x	15	x	x	x
CCCCN(c1ccccc1)c1ncnc2c1cnn2-c1cccc(C)c1	x	x	18	x	x	x
CC(C)CC(NC(N)=O)C(=O)NCc1ccc(Cl)cc1 (stereo not given)	10%	14	16	-3	16%	-1%
CCc1ccc(C2CC3C(CN2S(=O)(=O)c2ccc(C)cc2)[C@@H](O)C[C@@H](c2ccc(CC)cc2)N3S(=O)(=O)c2ccc(C)cc2)cc1 (stereo not given in full)	x	x	13	x	x	x
CC1Oc2ccccc2C=C1/C=N/NC(=O)c1ccccc1 (stereo not given)	u	18	44	25	2.9µM*	u
O=S(=O)(c1cccs1)N1CCN(CC(O)COc2cc(Cl)ccc2Cl)CC1 (stereo not given)	u	7	-61*	11	x	x
Oc1ccc(Cl)cc1CNCc1ccc(F)cc1	14%	x	-18	x	5.2µM*	5.2µM*
O=C(NCc1ccco1)c1cnn2c(C(F)(F)F)cc(-c3ccccc3)nc12	u	1	-18	9	13µM*	-10%
CC(=O)Oc1ccc(-c2ccc(C(=O)Nc3cccc(S(=O)(=O)N4CCOCC4)c3)cc2)cc1	u	9.4*	-98*	30	u	u
CSc1nc(NCC(C)O)c2c3c(sc2n1)CN(C)CC3 (stereo not given)	-14%	-2	-12	-7	u	6.6µM*
CCCCOc1ccc(C(=O)NCC(=O)N2CCN(C(=O)c3ccco3)CC2)cc1	-8%	x	-20	x	u	u
Cc1cccc(/C=C(\C#N)C(=O)Nc2ccccn2)c1	-9%	0	12	-5	13%	-1%
COc1ccc(-c2cc3ccc(OC)cc3cn2)cc1	-6%	x	25	x	127%	180%
CCN(CC(=O)Nc1cc(Cl)ccc1OC)CC(=O)NC1CCS(=O)(=O)C1 (stereo not given)	16%	-5	13	-8	-10%	5%
COc1cc2c(cc1OC)C(c1ccccc1)N(C(=O)CCl)CC2 (stereo not given)	-14%	-1	-99*	-21	u	u
O=C(C1Cc2ccccc2CN1S(=O)(=O)c1cccs1)N1CCCCC1 (stereo not given)	-17%	9.5*	1	-3	-8%	x
Cc1ccc(-c2cn3nc(N4CCCC(C(=O)NCc5ccc(F)cc5)C4)sc3n2)cc1 (stereo not given)	x	x	0	x	x	x
CCN(Cc1ccc(C#CCCO)cc1)CC1CCCN(CCc2cccc(F)c2)C1 (stereo not given)	u	5	-24	-15	4.7µM*	-22%
Cc1ccc(NC(=O)Cn2ncc(Cl)c(Cl)c2=O)cc1S(=O)(=O)N1CCCCC1	10µM*	x	0	x	u	u
COc1ccc(/C=C/C(=O)C(C)(C)C)cc1OC	1%	16*	u	12	-11%	u
SMILES	HCV inh	Cycloheximide cs	HCMV antiviral	Shiga toxin inh	Pf growth 48h	Pf growth 96h
Cn1nnnc1SCC(=O)NC1CCCCC1	13%	12	-22	12	19%	73%
O=C(Nc1ccc2ccccc2n1)C1CCCCC1	7%	73*	67	53	125%	236%
COc1ccc(NC(=O)c2sc(SC)nc2N)cc1	23%	39*	223	48	x	81%
CN(C)c1nnnn1-c1ccc(Oc2ccccc2)cc1	u	10	u	3	u	16%
Cc1ccc(C)c(NC(=O)C(Cc2ccccc2)N2Cc3ccccc3C2=O)c1 (stereo not given)	x	x	-90*	x	x	x
CCCCCCc1c(C)c2ccc(OCC(=O)N3CCC[C@H]3C(=O)O)c(C)c2oc1=O	2%	-3	-6	0	u	u
Cc1cc(C)n2ncc(/C(N)=N/OC(=O)Nc3ccc(Cl)cc3)c2n1	0%	20*	-4	48	6%	31%
CC(=O)Nc1ccc(-c2csc(NNC(=O)c3ccc(C)cc3)n2)cc1	-8%	11	u	7	6%	14%
C(=C\n1nnc2ccccc21)/c1ccccn1	7%	x	124	x	103%	92%
Cn1cnnc1SCC(=O)N1N=C2/C(=C/c3ccco3)CCCC2C1c1ccco1 (stereo not given)	-21%	10	-61*	6	u	10µM*
Cc1cc(C(=O)COC(=O)c2ccc(O)cc2)c(C)n1CC1COc2ccccc2O1 (stereo not given)	-26%	0	u	12	u	13µM*
O=C(Nc1ccnn1C1CCN(Cc2ccc(OC(F)F)cc2)CC1)C1CCCC1	22µM*	-2	-23	-20	u	-24%
Cc1cc(C)cc(C(=O)NN2CCN(C)CC2)c1	6%	2	-3	-4	3%	u
N=c1c2c(n(Cc3cccc(Cl)c3)c3c1CCC3)CCCC2	25µM*	-3	-95*	9	0.26µM*	-107%
CC(=O)Nc1ccc(S(=O)(=O)Nc2nc3ccccc3nc2N2CCc3ccccc3C2)cc1	30%	47*	219	103*	126%	84%
CC(C)Nc1cc(C(F)(F)F)nc(-c2ccccn2)n1	u	-3	33	-3	5.2µM*	4.1µM*
CC1CC(C)CN(CC(=O)NCCc2ccc(S(N)(=O)=O)cc2)C1 (stereo not given)	12%	-3	10	26	54%	12%
COc1cc2c(cc1OC)CN1CCc3cc(OC)c(OC)cc3C1C2 (stereo not given)	x	x	14	x	x	x
COc1ccc2cc(CN(Cc3cccnc3)S(=O)(=O)c3ccccc3)c(=O)[nH]c2c1	4%	-3	-24	-13	10µM*	x
Fc1ccc(-c2nnc(NC3=NCCCCC3)o2)cc1	-15%	19	-83*	-9	-87%	20%
Cc1nn(C)c(C)c1S(=O)(=O)N(CC(=O)Nc1ccc(F)cc1F)c1ccc(C(C)C)cc1	x	x	-9	x	x	x
COc1ccc(C(C)NC(=O)CC23CC4CC(CC(C4)C2)C3)cc1 (stereo not given)	2%	-1	-34	x	u	1%

Assay outcomes: PubChem, National Center for Advancing Translational Sciences (NCATS)
